RORg inh – blocks mouse ROR gamma transcriptional activity. P51450. Drosophila S2 Gal4-RORgamma UAS-luciferase reporter, 20 h. Potency, µM (series often up to 53.6 µM), without a hit: at the top dose activity change, negative = inhibition, hits mostly inhibitors. hit rate 5.4% among 310,000; note: nearly all actives have a fitted effect of over 60% in size
Target sequence (P51450 whole entry, looked up, the tested form may be a part): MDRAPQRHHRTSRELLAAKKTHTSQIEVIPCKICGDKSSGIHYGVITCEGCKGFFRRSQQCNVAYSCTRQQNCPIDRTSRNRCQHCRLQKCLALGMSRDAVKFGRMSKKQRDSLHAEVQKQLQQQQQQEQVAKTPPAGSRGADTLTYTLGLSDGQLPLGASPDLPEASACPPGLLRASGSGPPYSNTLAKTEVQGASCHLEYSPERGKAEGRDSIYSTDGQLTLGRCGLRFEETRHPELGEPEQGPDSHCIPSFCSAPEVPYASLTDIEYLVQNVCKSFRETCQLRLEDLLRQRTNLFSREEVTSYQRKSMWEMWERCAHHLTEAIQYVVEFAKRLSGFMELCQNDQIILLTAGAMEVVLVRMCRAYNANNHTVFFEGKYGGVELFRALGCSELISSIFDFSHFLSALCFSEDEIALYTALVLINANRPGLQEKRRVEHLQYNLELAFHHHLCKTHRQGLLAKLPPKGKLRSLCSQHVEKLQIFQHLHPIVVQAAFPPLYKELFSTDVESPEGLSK
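Compounds are pin-transferred onto Drosophila Schneider cells expressing a copper-inducible Gal4–ROR gamma transactivation domain fusion. After 1 hr, copper sulfate is added to 700 uM final; luciferase is read 20 hr later.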
VP16 counter – counter-screen for ROR gamma inhibitors: Gal4-VP16 reporter | Drosophila S2 Gal4-VP16 UAS-luciferase, luminescence, 20 h | Potency, µM (highest dose often 53.6 µM), for the others: at the top dose activity, negative = inhibition, actives largely listed as inhibitors | hit rate 3.5% among 310,000 | AID 2546;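 note: Gal4-VP16 expression switched on by copper sulfate through the metallothionein promoter; nearly all actives have a fitted effect of over 50% in size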
DT40 TDP1 no CPT – qHTS for Inhibitors of human tyrosyl-DNA phosphodiesterase 1 (TDP1): qHTS in cells in absence of CPT. hit rate 15% among 420,000. Potency, µM (highest dose often 46.2 µM), for the others: at the top dose activity change, negative = growth inhibition, hits mostly inhibitors. DT40 Tdp1-/- hTDP1 cells, no CPT, ATP luminescence, 48 h. AID 686978, 2013; note: nearly all actives have a fitted effect of over 55% in size
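Chicken DT40 Tdp1-/- cells stably complemented with human TDP1 were seeded at 400 cells/well with DMSO in place of 20 nM camptothecin. After compound pinning, cells grew at least 48 hr at 37 °C; viability read by CellTiter-Glo luminescence.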
DT40 TDP1 CPT – DT40-hTDP1 cell growth loss with CPT | hit rate 12% among 420,000 | chicken DT40 Tdp1-/-;hTDP1 cells + 20 nM CPT, ATP luminescence, 48 h | Potency, µM (top dose mostly 46.2 µM), for the others: at the top dose activity change, negative = growth inhibition, actives largely listed as inhibitors | AID 686979; note: nearly all actives have a fitted effect of over 55% in size
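Chicken DT40 Tdp1-/- cells complemented with human TDP1, 400 cells/well, exposed to compounds plus 20 nM camptothecin for at least 48 h at 37 C; viability read as ATP content by CellTiter-Glo luminescence.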
TDP1 inh – TDP1 (human) enzyme inhibition. recombinant TDP1, AlphaScreen DNA substrate cleavage. Potency, µM (titrated, usually from 130 µM), for inactives: top-dose activity change, negative = inhibition, hits mostly inhibitors. hit rate 0.28% among 350,000. AID 485290; note: nearly all actives have a fitted effect of over 40% in size
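Recombinant E. coli-expressed Tdp1 (1 nM) preincubated with compound 15 min at RT, then 5'-biotin/3'-phosphotyrosine-FITC DNA substrate (15 nM) added for 5 min. AlphaScreen beads (10 ug/ml) added, 10 min RT; tyrosine-FITC cleavage read as signal loss.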
The depositor's hits bear a star; ? = inconclusive; . = no result shown; ! = not active in a repeat; [ ] = another dose, or the depositor's remark. Rows were chosen to be rich in hits. Some 19% of all compounds tested hit in one or more screens of this group. Calls come from the whole dose curve; as a rule, active = well fitted curve in the direction sought with a large enough effect; inconclusive = small, poorly fitted or top-dose-only effect, or another doubt; inactive = no such curve, though single readings can be large; an effect the other way counts as inactive or inconclusive. % is set by controls: 0 for no effect and ±100 for the full control effect; potency is the fitted concentration of half-maximal effect.

SMILES	RORg inh	VP16 counter	DT40 TDP1 no CPT	DT40 TDP1 CPT	TDP1 inh
Fc1ccc(NC(=S)Nc2ccc(Cl)cc2Cl)cc1	?	7%	26µM*	?	3%
COc1ccccc1NC(=S)N1CCCc2ccccc21	2.8µM*	-10%	-25%	-22%	6%
COc1ccc(-c2nnc3n2N=C(c2ccccc2OC)CS3)cc1OC	42%	?	.	.	11%
COc1c(Cl)cc(Cl)cc1C(=O)Nc1ccc(C(=O)O)cc1	-11%	1%	-6%	-6%	-4%
Cc1cccn2c(=O)c3cc(C(=O)NC4CCCCC4)c(=N)n(Cc4ccc(F)cc4)c3nc12	-23%	-5%	15µM*	8.2µM*	3%
CCN(CCO)c1ccc(NC(=S)Nc2cccc(S(=O)(=O)N(C)C)c2)cc1	-21%	13%	?	-13%	0%
O=C(N/N=C/c1ccc(C(F)(F)F)cc1)c1ccc(O)cc1	1.8µM*	4.5µM*	?	?	0%
CCNC(=O)COC(=O)/C=C/c1cccs1	-2%	-19%	1%	-5%	-1%
Cc1cc(C(=O)NCC2CCCCC2)ccc1[N+](=O)[O-]	9%	-7%	-27%	0%	0%
Nc1nc(SCC(=O)c2cccs2)n[nH]1	1%	16%	-16%	5%	-2%
O=C(COC(=O)C1=COCCO1)Nc1c(F)cccc1F	.	.	-23%	4%	0%
CC(C)(C)OC(=O)NCCCC[C@@H](C(=O)NCCCCCCCCCCC(=O)N1CCN(C(=O)OC(C)(C)C)CC1)n1cc(CCCC(=O)O)nn1	.	.	?	?	7%
CCCn1c(N)c(C(=O)CSc2nc(C)nc3sc(C)c(C)c23)c(=O)[nH]c1=O	.	.	2%	-3%	1%[0.505 µM]
Cc1nn(-c2ccccc2)c(Cl)c1/C=C1\SC(=S)N(C)C1=O	15%	2%	?	?	-3%
Cc1nc2ccc(S(=O)(=O)Nc3ccccc3C)cc2s1	8%	-3%	18µM*	?	4%
CCSc1cnc(-c2ccccc2)n1CC	13µM*	-27%	?	-7%	4%
CC1=C(C(=O)Nc2ccccc2)C(c2ccc(O)cc2)n2nc(SCc3ccccc3)nc2N1 (centres undefined)	.	.	-29%	-17%	6%
Cc1ccc(S(=O)(=O)N2[C@@H](c3ccc(C(C)(C)C)cc3)C(C(=O)O)=CC[C@H]2c2cccs2)cc1	.	.	?	?	2%
CCOc1cccc(CN2CCC(n3nccc3NC(=O)CCCc3ccccc3)CC2)c1	17%	4%	?	?	4%
COc1cc2nc(Nc3cccc(C)c3)nc(N)c2cc1OC	.	.	3.3µM*	12µM*	-2%[12.3 µM]
Cc1ccc(OCCSc2nc3ccc(NC(=O)c4ccc(F)cc4)cc3s2)cc1	.	.	?	?	2%
COc1ccc(OC)c(NC(=O)CSc2nc(N3CCOCC3)nc(N3CCOCC3)n2)c1	-38%	-5%	?	?	6%
CCOC(=O)c1c(C)n(S(=O)(=O)c2ccc(C)cc2)c2ccc(NS(=O)(=O)c3ccc(C)cc3)cc12	.	.	21µM*	18µM*	.
COC(=O)c1ccccc1NC(=O)CCCn1nc([N+](=O)[O-])c(Br)c1C	41%	4%[10 µM]	-20%	15µM*	-5%
CCOC(=O)C1=C(Cc2ccc(Cl)cc2)C(=O)c2ccccc2C1=O	8.9µM*	?	4.6µM*	4.6µM*	5%
SMILES	RORg inh	VP16 counter	DT40 TDP1 no CPT	DT40 TDP1 CPT	TDP1 inh
CCOc1ccc(Nc2nc3c(S(=O)(=O)c4ccc(C(C)C)cc4)nnn3c3ccsc23)cc1	.	.	?	?	-5%
Cc1nn(-c2ccccc2)c2c1N(CC(=O)N1CCN(c3cccc(Cl)c3)CC1)C(=O)CS2	.	.	21µM*	?	7%
C=CCNC(=O)/C=C/c1c(F)cccc1Cl	-8%	-12%	-4%	-3%	5%
O=C(NC(c1ccc(Cl)cc1)c1cnccn1)C1CCN(Cc2cccc(C(F)(F)F)c2)CC1 (centres undefined)	.	.	8.2µM*	12µM*	.
O=C(Nc1sc2c(c1C(=O)NCC1CCCO1)CCC2)c1cc(=O)c2ccccc2o1 (centres undefined)	.	.	?	-24%	4%
Cc1cc(C)c(Cn2cnc(-c3ccc([N+](=O)[O-])cc3)c2)c(C)c1	44%	-23%	15µM*	13µM*	6%
CCOC(=O)C1CCN(C(=O)c2nn(-c3ccc(OC)c(Cl)c3)c(=O)c3c2c2ccccc2n3C)CC1	.	.	15µM*	21µM*	5%
COc1cc2ncnc(NCCCN3CCOCC3)c2cc1OC	9%	-6%	4%	6%	4%
COc1nnc(-c2ccc(N3CCCCC3)c(NC(C)=O)c2)c2ccccc12	5%	21%	18µM*	?	1%
O=C(c1ccccc1)C(CCc1ccccn1)CCc1ccccn1	.	.	16µM*	?	.
Cc1cc(=S)c2ccccc2[nH]1	-10%	3%	-15%	?	1%
CC1C(=O)N(Cc2cccc(F)c2)c2ccccc2N1C(=O)c1ccccc1 (centres undefined)	10%	3%	15µM*	?	.
CCSc1nc2sc3c(c2c2[n+]1CC(CBr)O2)CCCC3 (centres undefined)	?	-29%	-27%	-18%	-1%
C=C(CN(C)C)C(=O)c1ccc(OC2OC(COC(C)=O)C(OC(C)=O)C(OC(C)=O)C2OC(C)=O)cc1 (centres undefined)	.	.	0.58µM*	0.46µM*	.
CCc1ccc(N(C(=O)c2snc(C(N)=O)c2N)C(C(=O)NCC2CCCO2)c2ccco2)cc1 (centres undefined)	19%	-6%	18µM*	23µM*	11%
COC(=O)COc1cc(OCC(=O)OC)c2c(-c3ccccc3)cc(=O)oc2c1	.	.	3%	-5%	5%
COCCCN(Cc1ccco1)C(=O)CSc1nc2ncccc2[nH]1	-7%	2%	0%	3%	2%
Cc1ccc(CS(=O)(=O)c2ccc(C(=O)N3CCN(c4ccccn4)CC3)cc2[N+](=O)[O-])cc1	-9%	?	26µM*	9.2µM*	2%

Bioassay records as filed in PubChem BioAssay.
